# Screening data deposited in PubChem by several laboratories.
# CYP2C19 act = activators of human cytochrome P450 2C19; activation factor at 5 µM; AID 1025; 96,000 tested, under 10 active; recombinant CYP2C19, luciferin-H EGE luminescence; stronger effect = higher value; 0 = fully inhibited enzyme, 1 = untreated enzyme; P33261;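 active = activation factor of at least 2 at 5 µM in the primary screen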;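 note: 0 = wells with 2.5 mM tranylcypromine and 1 = vehicle-only wells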
# CYP2C9 inh = human CYP2C9 inhibition; inhibition, % at 5 µM; AID 777; P11712; CYP2C9 Supersomes, luciferin-H conversion, luminescence; 20% of 96,000 active;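 active = blocking of liver enzyme CYP2C9 beyond about 50% at 5 µM, limit read from the data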
# CYP2C9 activ = activators of human CYP2C9 | P11712 | recombinant CYP2C9, luciferin-H conversion, luminescence; stronger effect = higher value; factor 1 = untreated enzyme, 0 = blocked | activation factor at 5 µM | 1.4% of 96,000 active | AID 1024;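 active = activation factor of 2 or more for CYP2C9 at a 5 µM dose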;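 note: 0 = sulfaphenazole-blocked wells and 1 = vehicle-only wells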
# CYP2C19 inhib = human CYP2C19 inhibition; P33261; CYP2C19 Supersomes, luciferin-H EGE luminescence, 30 min; inhibition, % at 5 µM; 21% of 96,000 active; AID 778;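 active = CYP2C19 inhibition above a set limit at 5 µM in the primary screen, cut at about 50% in these data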;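 note: plate controls were negative control wells for no effect and 2.5 mM tranylcypromine positive control for full effect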
# Cav3 T inh = inhibitors of human Cav3.2 T-type calcium channel; O95180; Cav3.2-expressing cells, Fluo-4 calcium fluorescence FDSS; stronger effect = lower value; B-score at 10 µM; 4% of 100,000 active;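 active = single-dose well whose peak fluorescence ratio is a statistical outlier from its plate by either plate-standardised score or position-corrected B-score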
# An asterisk follows results filed as active; / = no result shown. Compounds with a hit are over-represented: about 27% of the library has one in this group of screens.
SMILES,CYP2C19 act,CYP2C9 inh,CYP2C9 activ,CYP2C19 inhib,Cav3 T inh
CN(C)c1cc(-c2ccccc2)nc(N)n1,0.7,13.7,0.9,31.8,1.23
CCN1C(c2ccccc2)C(C)C(=O)C(C)C1c1ccccc1 (centres undefined),0.3,88.1*,0.1,65.3*,-1.32
O=C(CSc1nc2ccc([N+](=O)[O-])cc2[nH]1)NC1CCCCC1,0.4,62.3*,0.4,64.4*,-1.04
COc1ccc(S(=O)(=O)n2ccnc2)c2cccnc12,0.4,53.3*,0.5,55.5*,0.673
COc1ccccc1Nc1ncnc2ccccc12,0.8,14.8,0.9,17.4,0.922
Cn1nc(-c2ccc(OCC(=O)NCC3CCCO3)cc2)c2ccccc2c1=O (centres undefined),0.5,54.5*,0.5,45.7,0.458
Cc1cc(=O)oc2c(N)c(O)ccc12,1.1,-2.0,1,-11.3,0.369
Cc1cccc(C)c1NC(=O)C1(NC(=O)C2CCCN2C(=O)OC(C)(C)C)CCCCC1 (centres undefined),1.1,-12.5,1.1,-13.5,0.467
CCOc1ccc(CCNC(=O)CN2CCN(Cc3ccccc3F)C2=O)cc1OCC,1,16.6,0.8,4.6,1.12
O=C(NCCc1c[nH]c2ccccc12)C1Cc2ccccc2CN1C(=O)c1ccco1 (centres undefined),0,63.1*,0.4,95.3*,-1.72
O=c1c2ccccc2nc(/C=C/c2ccc([N+](=O)[O-])o2)n1CCCO,0.8,11.3,0.9,15.9,-0.541
CCC1CCCCN1C(=O)Cn1c(C(=O)OC)cc2sc(Cl)cc21 (centres undefined),0.7,6.7,0.9,31.3,-2.45
Cc1ccc(S(=O)(=O)Nn2c(C)ccc2C)cc1,0.4,21.9,0.8,63.8*,-0.615
CCCCN1C(=O)C2ON(c3ccccc3C)C(c3ccco3)C2C1=O (centres undefined),0.2,95.7*,0,77.3*,-2.19
FC(F)(F)c1ccc(C2[C@H]3CN(CC4CCCCC4)[C@H](c4ccccc4)C34CC2(c2cccnc2)C4)cc1 (some centres undefined),/,/,/,/,-0.237
COc1ccc(CN(C(=O)c2ccco2)c2ccc(C)cc2)cc1OC,0.3,63.3*,0.4,65.4*,-2.22
O=C(CSc1ccc(Cl)cc1)Nn1cnnc1,0.1,82.1*,0.2,87.2*,0.132
Cc1cccc(NC(=S)NCC2CCCO2)c1 (centres undefined),1.1,-19.9,1.2,-11.5,0.426
COCCn1c(SCCCc2ccccc2)nc2c1c(=O)[nH]c(=O)n2C,0.6,59.3*,0.4,43.4,1.74
COc1ccc(NC(=O)CC2C(=O)N(c3ccc(OC)cc3)C(=O)N2C(C)C)cc1 (centres undefined),0.4,26.8,0.7,55.8*,0.0272
COc1ccc2cc(CCNC(=O)c3cccs3)c(=O)[nH]c2c1,/,/,/,/,-0.663
Cc1ccc(CSc2nc3ccncc3n2CC(=O)Nc2cc(C)cc(C)c2)cc1,/,/,/,/,0.0506
N#Cc1cc2c(nc1SCC(=O)Nc1sc3c(c1C#N)CCC3)CCCCC2,1,15.8,0.8,-0.1,-0.0344
COc1ccc(C(=O)N2CCN=C2SCc2cccnc2)c(OC)c1,0.1,62.4*,0.4,87.5*,-0.0717
Cc1cccc(C(=O)NC(=S)Nc2ccc(S(=O)(=O)N3CCN(C)CC3)cc2)c1,0.2,71.0*,0.3,78.8*,0.439
SMILES,CYP2C19 act,CYP2C9 inh,CYP2C9 activ,CYP2C19 inhib,Cav3 T inh
O=C(O)c1cccc(S(=O)(=O)Nc2ccc3c(c2)OCO3)c1,1,-6.0,1.1,-0.4,-1.44
Oc1c(C(c2cccs2)N2CCN(c3ccccc3)CC2)sc2ncnn12 (centres undefined),/,/,/,/,0.0635
Cn1c(SCc2ccccc2Cl)nc2ccccc21,0.3,-27.6,1.3,73.1*,-0.772
COc1ccc(C(C#N)C2(C)OCCO2)cc1OC (centres undefined),0.9,27.1,0.7,14.5,0.111
Nc1nonc1-c1nc2ccccc2n1CC(=O)NC1CCCC1,0.5,32.7,0.7,52.1*,0.251
COCCNC(=O)CSc1nc(-c2ccccc2)cs1,0.8,5.8,0.9,22.2,1.17
COc1ccccc1Cn1c(=O)c2ccccc2n2c(SCc3csc(C)n3)nnc12,0.4,43.8,0.6,57.0*,1.18
CCOC(=O)c1c(-c2ccco2)csc1NC(=O)CSc1nnc(N)s1,0.8,56.6*,0.4,20.5,-1.18
CCC(C)(C)NC(=O)c1ccc(S(=O)(=O)N(C)c2ccccc2OC)cc1,0.8,64.7*,0.4,15.0,0.594
